# In ChEMBL document CHEMBL3988442, “University of Dundee, Small-Polar-MMV Screening Library” (2021):
# Among all 69,000 compounds or so, about 1,000 (1.4%) showed an effect of 50% or more. Many of the other results were omitted from the sample, so strong results are more common in it than they were.
# Tested on: Leishmania donovani
# Experiment: Leishmania intramacrophage assay
# Type: functional, organism-based
# Set-up: scale not given: in the data most compounds retested in dose-response had high values
compound,measurement,setting,value
NC(=O)c1cccc2nc([C@H]3CCN(Cc4ccccc4F)C3)[nH]c12,Percent Effect,"30.3 µM, […]",22.02%
NC(=O)c1cccc2nc([C@H]3CCN(Cc4ccccn4)C3)[nH]c12,Percent Effect,"30.3 µM, […]",53.25%
Cc1ccc(CN2CC[C@H](c3nc4cccc(C(N)=O)c4[nH]3)C2)cc1,Percent Effect,"30.3 µM, […]",-18.93%
c1ccc(C(CC2CN(Cc3c[nH]cn3)CCO2)c2ccccc2)cc1 (stereo unspecified),Percent Effect,"30.3 µM, […]",20.85%
CN(C)S(=O)(=O)N(C)C(c1cccc(F)c1)c1ccccn1 (stereo unspecified),Percent Effect,30 µM,24.26%
Clc1ccc(CN2CCC(C3CCN(Cc4cccnc4)CC3)C2)cc1 (stereo unspecified),Percent Effect,"30.3 µM, […]",51.57%
Clc1ccc(N2CCC(C3CCN(Cc4cccnc4)CC3)C2)nc1 (stereo unspecified),Percent Effect,"30.3 µM, […]",-2.762%
Clc1cccnc1N1CCC(C2CCN(Cc3cccnc3)CC2)C1 (stereo unspecified),Percent Effect,"30.3 µM, […]",-17.23%
Cc1ncsc1C(=O)N(C)Cc1ccncc1,Percent Effect,"30 µM, 30.03 µM",-5.146%
Cc1ncsc1CN(Cc1ccccc1)Cc1ncc[nH]1,Percent Effect,"30.3 µM, […]",-37.36%
Cc1ncsc1CN(Cc1ccccc1)Cc1ccncc1,Percent Effect,"30.3 µM, […]",55.73%
Cc1noc(C2CCN(CC(=O)N3CCNC(=O)C3)CC2)n1,Percent Effect,"30.3 µM, […]",-15.33%
O=C(O)C1(Cc2cccc(Cl)c2)CCCN(c2ncnc3[nH]ccc23)C1 (stereo unspecified),Percent Effect,"30.3 µM, […]",20.11%
CCCSc1nn(CCCN(C)C)c2nc3sc(C)c(CC)c3c(=O)n12,Percent Effect,"30.3 µM, […]",-2.726%
O=C(c1ccoc1)N1Cc2cnn(CC3CC3)c2C(COCC2CC2)C1 (stereo unspecified),Percent Effect,"30.3 µM, […]",-14.05%
CC(C)C(=O)N1CCC(c2c(C(N)=O)sc3ccccc23)C1 (stereo unspecified),Percent Effect,"30.3 µM, […]",2.33%
CC(C)S(=O)(=O)CCN1CCN(C(C#N)c2ccccc2)CC1 (stereo unspecified),Percent Effect,"30.3 µM, […]",27.38%
CS(=O)(=O)CCCN1CCN(C(C#N)c2ccccc2)CC1 (stereo unspecified),Percent Effect,"30.3 µM, […]",16.78%
CCCS(=O)(=O)CCN1CCN(C(C#N)c2ccccc2)CC1 (stereo unspecified),Percent Effect,"30.3 µM, […]",50.86%
CC(C)c1nc(C2CCCN(C(=O)CCc3cscn3)C2)no1 (stereo unspecified),Percent Effect,30 µM,12.46%
Cc1oncc1C(=O)NCC1(O)CCc2ccccc2C1 (stereo unspecified),Percent Effect,"30.3 µM, […]",25.53%
Cc1nn(C)c(Cl)c1CNCc1cccnc1N1CCCCC1.Cl,Percent Effect,"30.3 µM, […]",-11.04%
Cc1nn(C)c(Cl)c1CNCc1cccnc1N1CCOCC1.Cl,Percent Effect,"30 µM, 30.03 µM",2.073%
Cc1nn(C)c(Cl)c1CNCc1cccnc1N1CCN(C)CC1.Cl,Percent Effect,"30 µM, 30.03 µM",52.88%
Cc1ccc(C)c(S(=O)(=O)CCNC2CCc3ncnn3C2)c1 (stereo unspecified),Percent Effect,30 µM,28.38%
CCc1ncc(CN[C@@H]2CCCN(C(C)=O)[C@H]2c2ccc(C)s2)cn1.Cl,Percent Effect,"30.3 µM, […]",12.48%
CC(C)c1nc(-c2cc(C(=O)NCCCO)c3ccccn23)cs1,Percent Effect,"30.3 µM, […]",30%
CC(C)c1nc(-c2cc(C(=O)N3CCN(C)CC3)c3ccccn23)cs1.O=C(O)C(F)(F)F,Percent Effect,"30.3 µM, […]",16.88%
CC(C)c1nc(-c2cc(C(=O)NCCN(C)C)c3ccccn23)cs1.O=C(O)C(F)(F)F,Percent Effect,"30.3 µM, […]",74.71%
Cc1nc(-c2cc(C(=O)NCCN3CCOCC3)c3ccccn23)cs1.O=C(O)C(F)(F)F,Percent Effect,"30.3 µM, […]",-52.36%
CC(C)c1nc(-c2cc(C(=O)O)c3ccccn23)cs1,Percent Effect,"30.3 µM, […]",-0.8279%
Cc1cnc(CNc2ccc(C(=O)NCc3ccco3)cc2C)o1,Percent Effect,"30.3 µM, […]",-20.82%
O=C(O)C(F)(F)F.c1cc(CNCC2Cn3nncc3CO2)co1 (stereo unspecified),Percent Effect,"30.3 µM, […]",20.1%
CCCn1nnnc1COC(=O)C1COc2ccc(Cl)cc2C1 (stereo unspecified),Percent Effect,"30.3 µM, […]",-4.057%
O=C(NCC1(c2cccc(F)c2)CC1)N1CCC2(CCOC2)C1 (stereo unspecified),Percent Effect,"30.3 µM, […]",-5.939%
CC1(C)OC(=O)N(CC(=O)N2CCC(c3ccccc3Cl)C2)C1=O (stereo unspecified),Percent Effect,"30.3 µM, […]",16.86%
CC(=O)N1CCC(Cc2cnc(C(=O)N3CCCC3)cn2)C1 (stereo unspecified),Percent Effect,"30.3 µM, […]",-5.476%
CCOCc1ccccc1CNc1ccc2nncn2n1,Percent Effect,"30.3 µM, […]",18.04%
CCn1ncc(CNc2[nH]cnc3nncc2-3)c1C,Percent Effect,"30.3 µM, […]",46.44%
CCn1ncc(Nc2[nH]cnc3nncc2-3)c1C,Percent Effect,"30.3 µM, […]",61.85%
CCn1ncc(Nc2[nH]cnc3nc(C)nc2-3)c1C,Percent Effect,"30.3 µM, […]",-7.482%
N#Cc1c(F)cccc1N1CCCC(C(=O)Nc2nccs2)C1 (stereo unspecified),Percent Effect,"30.3 µM, […]",38.57%
Cc1ccc(C(=O)NCc2ccc(N(C)C)cc2)cn1,Percent Effect,"30.3 µM, […]",1.485%
CN(c1ccc(CNC(=O)c2c[nH]c(=O)c(Cl)c2)cc1)C1CCCCC1,Percent Effect,"30.3 µM, […]",30.08%
CN(c1ccc(CNC(=O)c2ccc(O)nc2)cc1)C1CCCCC1,Percent Effect,"30.3 µM, […]",57.37%
CNC(=O)c1cc(C)n(-c2ccccc2)n1,Percent Effect,"30.3 µM, […]",21.3%
Cc1cnc(CN(C)C2CCN(Cc3nc4ccccc4n3C)C2)o1 (stereo unspecified),Percent Effect,"30 µM, 30.03 µM",57.21%
Cc1nnc(CN(C)C2CCN(Cc3nc4ccccc4n3C)C2)o1 (stereo unspecified),Percent Effect,30 µM,31.75%
CC(=O)N(Cc1ncc(C)o1)C1CCN(Cc2ccncc2Cl)C1 (stereo unspecified),Percent Effect,"30 µM, 30.03 µM",31.13%
Cc1cnc(CN(C)C2CCN(Cc3nc4ccccc4o3)C2)o1 (stereo unspecified),Percent Effect,30 µM,8.725%
CC(=O)N(Cc1ncc(C)o1)C1CCN(Cc2cccc(C#N)c2)C1 (stereo unspecified),Percent Effect,"30 µM, 30.03 µM",6.646%
O=C(c1ccccc1O)N1CCn2c(nnc2C(F)(F)F)C1,Percent Effect,"30.3 µM, […]",-5.557%
CCN(CC)Cc1cc(=O)n2c(n1)CN(C(=O)c1ccc[nH]1)CCC2,Percent Effect,"30.3 µM, […]",36.34%
c1ccc(-c2nnc3ccc(N4CCC5(CCOC5)C4)nn23)cc1 (stereo unspecified),Percent Effect,"30.3 µM, […]",-7.106%
CCN(CCCNC(=O)Nc1ccccc1C(C)C)S(C)(=O)=O,Percent Effect,"30.3 µM, […]",27.9%
O=C(NCCCN1CCCC1=O)c1ccc(-n2ccc3ccccc32)s1,Percent Effect,"30.3 µM, […]",32.92%
O=C(NCCCN1CCOCC1)c1ccc(-n2ccc3ccccc32)s1,Percent Effect,"30.3 µM, […]",90.86%
CCN(CC)CCNC(=O)c1cnc(C(C)(C)C)s1,Percent Effect,"30 µM, 30.03 µM",10.1%
CCN(CC)CCNC(=O)c1ccc(-n2ccc3ccccc32)s1,Percent Effect,"30.3 µM, […]",95.71%
Cn1ccc2c(C(=O)NCCCN3CCCC3)cccc21,Percent Effect,"30.3 µM, […]",16.97%
CCC1CN(CC(=O)NCCN(CC)CC)c2ccccc2S1 (stereo unspecified),Percent Effect,"30.3 µM, […]",24.72%
O=C(NCCN1CCOCC1)c1ccc(-n2ccc3ccccc32)s1,Percent Effect,"30 µM, 30.03 µM",37.35%
O=C(NCCCN1CCCCC1)c1ccc(-n2ccc3ccccc32)s1,Percent Effect,"30 µM, 30.03 µM",94.7%
CCOCCCC(=O)Nc1[nH]nc(-c2ccncc2)c1C,Percent Effect,"30.3 µM, […]",25.28%
CC(C)(O)C1CCN(C(=O)Nc2nc(-c3ccccc3)ns2)CC1,Percent Effect,"30 µM, 30.03 µM",46.85%
CC(C)(CO)CCCNC(=O)N1CCc2c(F)ccc(F)c2C1,Percent Effect,"30.3 µM, […]",-32.7%
